Rows were chosen to be rich in hits. Some 21% of all compounds tested hit in one or more screens of this group.
Shiga inhibitor: A qHTS for Small Molecule Inhibitors of Shiga Toxin; Vero cells, Shiga toxin protein synthesis inhibition reporter; inhibition, % at 38.7 µM; hit rate 9.2% among 290,000; in the data active = inhibition mostly above about 28%, no sharp cut-off; inactive = mostly below about 43%
HCV inh: qHTS Assay for Inhibitors of Hepatitis C Virus (HCV) | Huh7.5.1 HCVcc-Cre infection, luciferase reporter, 44 h | Potency, µM (doses to about 41.8 µM), usual class: inhibitors | hit rate 3.4% among 340,000 | AID 651820, 2012
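A cell-based infection assay in which seeded cells (1,000 per well) receive test compound after 4 h, are inoculated with HCVcc-Cre at approximately 0.5 moi, and are incubated 44 h before luminescence detection.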
AMA1-RON2 inh: qHTS for Inhibitors of AMA1-RON; Towards Development of Antimalarial Drug Lead: Primary Screen. AlphaScreen AMA1-biotinylated RON2 peptide binding. Potency, µM (doses to about 58.2 µM), hits mostly inhibitors. hit rate 0.2% among 360,000; also: nearly all actives have a fitted effect of over 45% in size
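AMA1 (3D7) with his tag at 25 nM final met compounds first, then biotinylated RON2 peptide at 25 nM; detection used donor plus acceptor beads, 10 µg/mL apiece, read by AlphaScreen after 30 min at room temperature.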
Pf growth 96h: Primary qHTS for delayed death inhibitors of the malarial parasite plastid, 96 hour incubation; P. falciparum luciferase reporter growth, 96 h; hit rate 6.9% among 320,000; AID 504834, 2011; Potency, µM (titrated, usually from 28.7 µM), usual class: inhibitors
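96 h incubation, 37 C, 5% CO2, of luciferase-reporter P. falciparum-infected RBCs (2% hematocrit, 0.05% parasitemia final) with test compounds; endpoint luminescence.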
Cycloheximide cs: Cycloheximide Counterscreen for Small Molecule Inhibitors of Shiga Toxin; hit rate 12% among 300,000; cell reporter, cycloheximide protein synthesis inhibition counterscreen; AID 2314, 2010; max response, %; in the data active = max response mostly above about 13%, no sharp cut-off; inactive = mostly below about 14%; also: read at 38.3 µM for the half of the compounds with a filed dose
Pf growth 48h: Primary qHTS for delayed death inhibitors of the malarial parasite plastid, 48 hour incubation; hit rate 5.9% among 310,000; Potency, µM (top dose mostly 28.7 µM), most hits filed as inhibitors; P. falciparum luciferase growth in erythrocytes, 48 h
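Growth was read as firefly luciferase luminescence after a 48 h, 37 C, 5% CO2 exposure of compounds to reporter-bearing P. falciparum cultures (0.1% parasitemia, 2% hematocrit final) in Albumax-supplemented RPMI 1640.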
Large screens that a line does not name were inactive. Unless noted, calls follow the shape of the dose curve; as a rule, active = well fitted curve in the direction sought with a large enough effect; inconclusive = small, poorly fitted or top-dose-only effect, or another doubt; inactive = no such curve, though single readings can be large; an effect the other way counts as inactive or inconclusive.

CC(=O)N/C(=C\c1ccccc1)C(=O)OCC(=O)NC1CCS(=O)(=O)C1 (stereo unspecified)	none (no result: Shiga inhibitor, Cycloheximide cs)
O=C(Nc1ccc([N+](=O)[O-])cc1)C1CC1(c1ccccc1)c1ccccc1 (stereo unspecified)	HCV inh inconclusive, Pf growth 96h inconclusive, Pf growth 48h 12µM
CCOc1ccc(C(=O)Nc2cccc(C(C)=O)c2)cc1[N+](=O)[O-]	HCV inh inconclusive
CC(=O)Nc1ccc(S(=O)(=O)Nc2nccc(C)n2)cc1	Pf growth 96h inconclusive
COc1ccc(Nc2cc(C(=O)NCCCN3CCOCC3)c3ccccc3n2)cc1OC	none (no result: Pf growth 48h)
COCCn1c(COc2cccc(OC)c2)nnc1SCC(=O)NC1CCCC1	none
CNC(=O)/C=C/c1cccc(C(F)(F)F)c1	none
Cc1nc(COC(=O)c2c(C)nn(-c3ccccc3)c2C)cs1	Shiga inhibitor 100, HCV inh inconclusive, Pf growth 96h inconclusive, Cycloheximide cs 35
Cc1nc(SCC(=O)NC2(C#N)CCCC2)n(CC(C)C)c1C	HCV inh inconclusive, Pf growth 48h inconclusive (no result: Shiga inhibitor, Cycloheximide cs)
NC1=NC(=O)/C(=C/c2ccc(Br)cc2)S1	Pf growth 96h 2.3µM (no result: Shiga inhibitor)
CCC(CC)C(=O)N(C)c1c(C)nc2c(OCCC3CCCCC3)cccn12	none (no result: Shiga inhibitor, HCV inh, Pf growth 96h, Cycloheximide cs, Pf growth 48h)
COc1ccc([C@H]2CC(=O)C[C@@H](CCn3cc(C(C)C)nn3)O2)cc1	none (no result: Shiga inhibitor, HCV inh, Pf growth 96h, Cycloheximide cs, Pf growth 48h)
O=C(CN1CCSCC1)N/N=C/c1cccc(Cl)c1	Cycloheximide cs 15
COc1ccccc1S(=O)(=O)N(C)C[C@@H]1OCc2cnnn2CCCC(=O)N([C@H](C)CO)C[C@H]1C	none (no result: Shiga inhibitor, HCV inh, Pf growth 96h, Cycloheximide cs, Pf growth 48h)
CC(=O)Nc1ccc(Nc2ccc([N+](=O)[O-])cn2)cc1	Pf growth 96h inconclusive
COc1ccc(CCNC(=S)N2CCC(C(=O)c3ccc(F)cc3)CC2)cc1OC	HCV inh 0.5µM, Pf growth 48h inconclusive
O=C(Nc1ccc(OC(F)(F)F)cc1)Nc1cccc([N+](=O)[O-])c1	Shiga inhibitor 58.0, HCV inh inconclusive, Pf growth 96h inconclusive, Cycloheximide cs 18.4, Pf growth 48h 2.62µM
O=C(O)c1ccc(Nc2nc3ccc(Cl)cc3[nH]2)cc1	HCV inh 2.82µM
CC(C)(C)OC(=O)N1CCC[C@H]1C(=O)N1CCC[C@H]1C(=O)NCc1ccncc1	none (no result: Shiga inhibitor, HCV inh, Pf growth 96h, Cycloheximide cs, Pf growth 48h)
CCOC(=O)CN1C(=O)C(=O)N(Cc2ccccc2F)C1=O	none
Cc1cc(S(=O)(=O)Nc2cccc([N+](=O)[O-])c2)c(C)s1	Pf growth 96h 2.1µM
CCCC(=O)N1CCC1(C)C(=O)Nc1ncc(C(=O)OC)s1 (stereo unspecified)	none (no result: Shiga inhibitor, HCV inh, Pf growth 96h, Cycloheximide cs, Pf growth 48h)
O=C(NCc1ccccc1)c1cc2ccccc2oc1=O	Shiga inhibitor 44, Cycloheximide cs 50
O=c1/c(=C/c2ccc([N+](=O)[O-])cc2)sc2n1CCCN=2	Shiga inhibitor 46, Cycloheximide cs 35
Cc1cccc2c1NC(=O)C2=Nc1ccc(Cl)cc1	Pf growth 96h inconclusive (no result: Shiga inhibitor)
CC(=O)Nc1cnc(-c2cc(C)c(O)c(C)c2)cn1	none (no result: Shiga inhibitor, HCV inh, Pf growth 96h, Cycloheximide cs, Pf growth 48h)
O=C1C(=NO)CCCc2ccccc21	none (no result: Shiga inhibitor, Pf growth 96h, Cycloheximide cs, Pf growth 48h)
NS(=O)(=O)c1ccc(CCNC(=O)C(=O)c2c[nH]c3ccccc23)cc1	Pf growth 48h inconclusive
CC(C(=O)Nc1ccc2c(c1)OCO2)N1CCC(N2CCCCC2)CC1 (stereo unspecified)	AMA1-RON2 inh inconclusive (no result: Shiga inhibitor, Cycloheximide cs)
Cc1occc1C(=O)NCCCc1ccccc1	Cycloheximide cs 25.4 (no result: Pf growth 96h)
CN(C(=O)c1ccc(Oc2ccc([N+](=O)[O-])cc2)cc1)C1CCCCC1	HCV inh 12.6µM
Cc1cc(C)cc(NCc2cc(=O)oc3cc(-c4ccccc4)c(O)cc23)c1	Pf growth 96h 2.3µM, Pf growth 48h 4.7µM
Cc1ccc(-c2nnc(-c3cccc(NC(=O)c4cccs4)c3)o2)cc1	Shiga inhibitor 39, HCV inh inconclusive, Pf growth 48h inconclusive
CCCCN(C(=O)CSc1nc2ccccc2s1)c1c(N)n(CCCC)c(=O)[nH]c1=O	none (no result: Shiga inhibitor, Pf growth 96h, Cycloheximide cs, Pf growth 48h)
COc1ccc(/C(C)=N/Nc2nncc3ccccc23)cc1	Shiga inhibitor 63, HCV inh inconclusive, Cycloheximide cs 27
COc1ccccc1CN(Cc1nc2ccccc2c(=O)[nH]1)C(=O)Nc1ccc(C)cc1	Cycloheximide cs 19, Pf growth 48h inconclusive (no result: Pf growth 96h)
CCCCC(CC)CO (stereo unspecified)	none (no result: Shiga inhibitor, Pf growth 96h, Cycloheximide cs, Pf growth 48h)
Cc1ccc(C)c(OCC(=O)N2CCN(c3ncccn3)CC2)c1	Pf growth 96h inconclusive, Pf growth 48h inconclusive (no result: Shiga inhibitor, Cycloheximide cs)
COc1ccc(S(=O)(=O)N2CCCCC2)cc1NC(=O)c1ccc2ccccc2n1	HCV inh inconclusive
Fc1ccccc1-c1nc2nc3ccccc3nc2n1CC1CCCO1 (stereo unspecified)	none
O=C(NCC1CCCO1)C(=O)N/N=C/c1ccc(O)c(Cl)c1 (stereo unspecified)	Pf growth 96h 4.1µM
COc1cc(N=Nc2ccc(C)cc2S(N)(=O)=O)c(C)cc1N	HCV inh 25µM, AMA1-RON2 inh inconclusive (no result: Shiga inhibitor, Pf growth 96h, Cycloheximide cs, Pf growth 48h)
CC1CCC/C(=C\Nc2ccc(C(=O)O)c(O)c2)C1=O (stereo unspecified)	Shiga inhibitor 81.8, Cycloheximide cs 38.0
COc1cc(C2NC(=O)C(C#N)=C(S)N2c2ccc(C)cc2)ccc1OC(C)C (stereo unspecified)	Shiga inhibitor 78, Cycloheximide cs 11 (no result: Pf growth 96h)
O=[N+]([O-])c1ccc(OCc2cnc(Cl)s2)cc1	Cycloheximide cs 32
CC(=O)/C=C\c1cn(-c2ncc(C(F)(F)F)cc2Cl)c2ccccc12	HCV inh inconclusive, Pf growth 96h 10µM, Pf growth 48h inconclusive
CC(C)c1cccc(C(C)C)c1NC(=O)CN(C)C1CCS(=O)(=O)C1 (stereo unspecified)	none (no result: Shiga inhibitor, Cycloheximide cs)
Cc1ccc(O)c(NC(=O)C2CC(c3c(F)cccc3Cl)=NO2)c1 (stereo unspecified)	Pf growth 48h inconclusive (no result: Pf growth 96h)
O=c1[nH]nc(Cc2ccccc2)c2ccccc12	HCV inh inconclusive

Screens (PubChem)
